Most compounds without a hit are left out; they make up all but 11% or so of the library.
WT yeast gro inh = growth inhibition of WT yeast, mitochondrial fusion screen | mitochondrial fusion phenotypic screen, WT strain | inhibition, % at 10 µM | 190,000 compounds, 2.1% hits | AID 1362; in the data active = inhibition above about 58%; tested in S. cerevisiae
Lmaj promast = reduces viability of Leishmania major promastigotes | resazurin fluorescence viability | inhibition, % at 10 µM | 200,000 compounds, 9% hits; in the data active = inhibition above about 50%;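 note: promastigotes grown with compound for 44 hours at 28 °C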
Insulin prom up = MIN6 insulin promoter up-regulation; 190,000 compounds, 0.3% hits; MIN6 insulin promoter-GFP reporter, high-content imaging; stronger effect = higher value; AID 1625; z-score at 5 µM;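 active = z-score above 3 at 5 µM with at least 500 cells counted in the well; inconclusive = wells under 500 cells, flagged as cytotoxic or low count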
INS promoter inh = TRM-6 insulin promoter activity inhibition; TRM-6 cells (human fetal islet line), insulin promoter-eGFP reporter, imaging; reporter expression induced with tamoxifen; inhibition, % at 2 µM; 130,000 compounds, 0.9% hits; AID 1273;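 active = inhibition above the mean plus 3 SD, with well images judged a real hit on visual review, cut at about 60% in these data, passing the limit was not always enough; inconclusive = inhibition over the cutoff but images rejected on review; inactive = inhibition not above the cutoff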
Autophagy mod = autophagy modulation, high-content screen. MEF GFP-LC3 puncta imaging; test concentration mostly 10 µM. calls only at 10 µM (by protocol). 190,000 compounds, 0.98% hits. AID 463193;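 active = percentage of spot-positive cells more than 3 SD above its plate mean, without a fluorescence outlier flag or 80% toxicity; inconclusive = no clear call, values can overlap the other calls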
Of the large screens only hits and unclear results are named; the others gave an inactive call.

Cc1ccc(Nc2nnc(SCC(=O)Nc3cc(C(=O)O)ccc3C)s2)c(C)c1	none (no result: WT yeast gro inh, Lmaj promast, INS promoter inh, Autophagy mod)
C/C(=N\NC(=O)c1ccc(F)cc1)c1cccc(NC(=O)c2ccco2)c1	Lmaj promast 67 (no result: INS promoter inh)
CCOC(=O)Cc1c(C)nc(Cc2ccc(OC(C)C)cc2)[nH]c1=O	none
CCN(CC)S(=O)(=O)c1cccc(-c2nnc(SCC(=O)c3ccc(Cl)s3)n2C)c1	Lmaj promast 78 (no result: WT yeast gro inh)
CSc1nc2ccsc2c(=O)n1-c1ccccn1	none (no result: INS promoter inh)
COc1ccc(NC(=O)C(c2cc3c(cc2[N+](=O)[O-])OCO3)N(C)c2ccccc2)cc1 (configuration not stated)	Lmaj promast 81
CC1(C)Cc2c(C#N)c(N3CCN(C(=O)c4ccccc4)CC3)nc(Cc3ccccc3)c2CO1	Lmaj promast 71
COc1ccc2oc(C(=O)OCC(=O)/C(C#N)=C(\C)N)c(C)c2c1	none
O=C(NC1CCCCCC1)c1c2c(nc3ccccc13)CCN(Cc1ccccc1)C2	none
CC(C)NCC(=O)NC12CC3CC(CC(C3)C1)C2	none
COC(=O)c1ccn(C(=O)c2ccc(Cl)cc2)n1	WT yeast gro inh 93
Cc1ccc(NC(=S)N(CCCN2CCOCC2)Cc2cccs2)c(C)c1	Lmaj promast 69 (no result: Insulin prom up)
CCOC(=O)CCP(=O)(O)C(O)c1ccccc1 (configuration not stated)	none (no result: INS promoter inh)
FC(F)(F)c1cccc(Cc2noc(CN3C[C@@H]4CCC[C@H]3C4)n2)c1	none (no result: INS promoter inh)
N#C/C(=C\c1ccc(-c2ccc(F)cc2)o1)C(=O)Nc1nc(-c2cccs2)cs1	none (no result: INS promoter inh)
COc1ccc(-c2cc(C(F)(F)F)n3nc(C(=O)N4CCCCC4)cc3n2)cc1	none
CC1(C)C(c2ccccc2)=NC(c2ccc(Br)cc2)N1O (configuration not stated)	none (no result: INS promoter inh)
COc1ccccc1NC(=S)N1CCN(Cc2ccc3c(c2)OCO3)CC1	Lmaj promast 96.0
CC(Cc1ccsc1)NC(=O)CCc1nnc(COc2ccccc2)o1 (configuration not stated)	none (no result: INS promoter inh)
Cc1ccc(-c2nc(CN(C)C3CCOC3)c(C)o2)s1 (configuration not stated)	none (no result: INS promoter inh)
COc1ccc(-c2cn3cccnc3n2)cc1NC(=O)c1ccc(Br)o1	Lmaj promast 99
COc1ccccc1NS(=O)(=O)c1cccc(C(=O)NN=C2CCCCCC2)c1	none (no result: Insulin prom up)
Cc1ccc2[nH]c(O)c(N=NC(=O)C3CC3c3ccccc3)c2c1Br (configuration not stated)	none
N#Cc1cccn1-c1nccc(-c2cccs2)n1	none (no result: INS promoter inh)
COC(=O)c1ccc(N/C(=N/S(=O)(=O)c2ccccc2)c2ccccc2)cc1	none (no result: INS promoter inh)
Cc1ccccc1OCCc1c(C)[nH]c(=S)[nH]c1=O	none
COc1ccc(NS(=O)(=O)c2cc(NC(=O)c3cnc(C)cn3)ccc2N2CCCC2)cc1	Lmaj promast 95.3
CCOc1ccc(N=C2NC(=O)S/C2=C\c2ccc(N(C)C)cc2)cc1	Autophagy mod active
O=C(Nc1ccc(S(=O)(=O)NCC2CCCO2)cc1)c1ccc(Cl)cc1[N+](=O)[O-] (configuration not stated)	none (no result: Insulin prom up, INS promoter inh)
O=C(CN1CC[n+]2c(-c3cccs3)csc21)c1ccc(-c2ccccc2)cc1	WT yeast gro inh 68.9
CCCCC(c1nnnn1CC1CCCO1)N1CCN(c2cc(Cl)ccc2C)CC1 (configuration not stated)	WT yeast gro inh 60 (no result: INS promoter inh)
O=S(=O)(c1ccc(-c2ccon2)s1)N1CCN(c2ccccn2)CC1	none (no result: WT yeast gro inh, Lmaj promast, INS promoter inh, Autophagy mod)
CCOC(=O)c1c(C)[nH]c(N=Nc2cccc(C)c2)c1C	WT yeast gro inh 73
Cc1oc(C)c2c(=O)ccc3c(c12)OC(N)=C(C#N)C3c1ccccc1 (configuration not stated)	Autophagy mod active (no result: Insulin prom up, INS promoter inh)
CCOC(=O)C1=C(C)C2C3C(=O)N(c4ccc(C)cc4C)C(=O)C3C1(C)C1C(=O)N(c3ccc(C)cc3C)C(=O)C21 (configuration not stated)	Lmaj promast 74
Cn1cc(C(=O)N/N=C/c2c(O)ccc3ccccc23)ccc1=O	Lmaj promast 99.3 (no result: INS promoter inh)
Cc1cccc(N2CCN(C(=O)Cn3cnc4c3c(=O)n(C)c(=O)n4C)CC2)c1C	none (no result: Insulin prom up)
CCOC(=O)c1[nH]c2ccc(OC)cc2c1NC(=O)CN1CCN(c2ccccn2)CC1	none (no result: Insulin prom up)
CCOC(=O)CSC1=NN2CCS(=O)(=O)N=C2S1	none
CCCOC(=O)Nc1nc2ccccc2o1	none (no result: Insulin prom up)
N#CCCN1CCNCC1	INS promoter inh 68
CCOc1ccc(C2Nc3ccc4ccccc4c3-c3c2c(=O)oc2ccccc32)cc1 (configuration not stated)	Lmaj promast 56
O=C(Nc1ccc(Cl)cc1)OCc1cn(-c2ccccc2)nn1	none
COc1ccc(N(C(=O)C2COc3ccccc3O2)C(C(=O)NC2CCCCC2)c2ccccc2)cc1OC (configuration not stated)	Lmaj promast 99
Cc1ccccc1NC(=S)NC1CC2CCC(C1)N2Cc1ccco1 (configuration not stated)	Lmaj promast 60.4 (no result: INS promoter inh)
Cc1ccc2[nH]c(-c3ccccc3)c(CN(C)C)c(=O)c2c1	Insulin prom up 4.2
C=CCN(C)CCCNC(=O)/C=N/O	none (no result: INS promoter inh)
